In article PMC7819943, “Rice protein-binding microarrays: a tool to detect cis-acting elements near promoter regions in rice” one finds binding signal data, which are given here for 54 sequences.

Over roughly 35,000 sequences, “fluorescence intensity (a.u.)” has its median near 10,000; the highest 2% begin near 52,000. The full list was thinned out, with the highest values kept by preference.

The target of this test is T1, OsWOX13 (Oryza sativa, UniProt Q5QMM3 1-267).
T1 sequence: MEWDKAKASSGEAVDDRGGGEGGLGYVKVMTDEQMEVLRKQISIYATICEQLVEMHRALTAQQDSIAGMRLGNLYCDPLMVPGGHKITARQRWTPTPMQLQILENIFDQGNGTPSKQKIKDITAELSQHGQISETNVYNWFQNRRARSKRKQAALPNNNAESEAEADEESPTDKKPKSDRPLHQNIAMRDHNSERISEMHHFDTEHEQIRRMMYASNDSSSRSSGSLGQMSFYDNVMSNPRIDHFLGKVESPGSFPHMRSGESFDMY
Kind of test: protein-binding microarray (RPBM); PBS, 2% BSA, 51.3 ng/ul salmon testes DNA, 50 uM zinc acetate, 200 nM TF, 25 C, 1 h; high values mean tight binding. Particulars: protein: recombinant; tags: N-terminal polyhistidine and DsRed monomer fusion (pET32a); label: CyDye5-dUTP incorporated in the synthesized complementary strand; 3' TTTTT single-stranded linker to array surface; dsDNA, one strand shown. In short, it runs like this: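 Polyhistidine-tagged DsRed fusions of transcription factors, joined at the N-terminus, were expressed in E. coli BL21-CodonPlus and isolated on Ni–NTA. They were incubated at 200 nM for 1 h at 25 °C on a custom Agilent array, double-stranded and BSA-blocked, in PBS with 2% BSA, salmon testes DNA and 50 µM zinc acetate. The binding signal is per-feature fluorescence intensity (arbitrary units) read on an Axon 4000B scanner after washing.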
Take “ATATGATTAAACTCAAGTATAGTTGAGGGACGTAAATTGGCGGAGTCACCTAGTGCAG”: the binding signal was 19700 fluorescence intensity (a.u.).
With “AGCTGATCTATCCAAATTGGTGAAACTAATTGTAAATTCTCGGAGTCACCTAGTGCAG” the figure was 11000 fluorescence intensity (a.u.); with “CTAAAATTTAATTAATCATACGACAGTGAATTTCTCATTTCGGAGTCACCTAGTGCAG”, 20300 fluorescence intensity (a.u.); with “TTAATTAATTGCTAATTACACTAATTAATTTATTGATAGCCGGAGTCACCTAGTGCAG”, 65200 fluorescence intensity (a.u.).
The figure for “CATCATGATTTGATGATGGATTAATTATGCTTAATAAATTCGGAGTCACCTAGTGCAG” is 55300 fluorescence intensity (a.u.).
For “CCTGATTAATTGTTAATTTTGCTGATGCAGCTGTTGCTTGCGGAGTCACCTAGTGCAG”, the binding signal was 65000 fluorescence intensity (a.u.).
The figure for “GAACCTTTTGATTGATTCTCGTCCTACACGCTTGAAGGCGCGGAGTCACCTAGTGCAG” is 38200 fluorescence intensity (a.u.).
With “AGAATAATTATTTAAGTTAAGGTGTGTCACACCCCAATCCCGGAGTCACCTAGTGCAG” the figure was 25100 fluorescence intensity (a.u.); with “CAGTTTTGGTTAATTAAGTAAATAATTGTCCTCAGAAAGTCGGAGTCACCTAGTGCAG”, 15100 fluorescence intensity (a.u.); with “TAAGTTTTAATTGAAATTTTGTTCACAAATACTCCAAATCCGGAGTCACCTAGTGCAG”, 11900 fluorescence intensity (a.u.).
In the case of “TCATAAATTATTTATAATTGCCTTGCTTAATTTACGCCTTCGGAGTCACCTAGTGCAG”, the binding signal is 28900 fluorescence intensity (a.u.).
Consider “ATGGCTAATTATGGACTAATTAGACTCAAAAGATTCGTTTCGGAGTCACCTAGTGCAG”, for which the binding signal is 19800 fluorescence intensity (a.u.).
Consider “ATATCAATTAATGCTTCAAGATTAGCACCCATATTATATGCGGAGTCACCTAGTGCAG”, for which the binding signal is 35100 fluorescence intensity (a.u.).
For “TATTTTCAATTATAGGTCTAATTGTTTTATTTAGGTGATTCGGAGTCACCTAGTGCAG”, the binding signal is 20500 fluorescence intensity (a.u.).
With “TGGATTAATTTCTCCTCTTCTCTTCCTCCCGTTTATAATACGGAGTCACCTAGTGCAG” the figure was 6370 fluorescence intensity (a.u.); with “GTACTAGTATTATTGATTGATACACTTGTGATGTCATGCCCGGAGTCACCTAGTGCAG”, 30900 fluorescence intensity (a.u.); with “TACCCATCACCAAAATTACCATAAACACAACATACTTAGGCGGAGTCACCTAGTGCAG”, 4380 fluorescence intensity (a.u.).
The figure for “ATGGGCCACGGGCCCACGGACCATACGCATAGGATTCAACCGGAGTCACCTAGTGCAG” is 59500 fluorescence intensity (a.u.); for “GTACAATTTTCATAATTTGCATAAATCGAAAAGAAAAGTGCGGAGTCACCTAGTGCAG” it is 12400 fluorescence intensity (a.u.).
The figure for “GGTATGATAAACTTGACTAATTATACCATTGGATCATTGTCGGAGTCACCTAGTGCAG” is 11000 fluorescence intensity (a.u.).
For “ACTAATGATGGATTAATTAGGCTTAATATATTCATCTCGCCGGAGTCACCTAGTGCAG”, the binding signal was 58100 fluorescence intensity (a.u.).
Take “AATGATGGAGGATAATTTATATGCTAAATTATAAACTTGTCGGAGTCACCTAGTGCAG”: the binding signal was 57700 fluorescence intensity (a.u.).
In the case of “GTTTGGATTGATTATTGGGACAGTGAAATTGACCATTTGACGGAGTCACCTAGTGCAG”, the binding signal is 39600 fluorescence intensity (a.u.).
For the sequence “GATTAATTAGGCTCAATATATTCATCTCGCGAATTAGTCCCGGAGTCACCTAGTGCAG”, the binding signal is 33000 fluorescence intensity (a.u.).
The figure for “ATGATTAATACTTAATTAATTATGTGCGCTCATGGATCACCGGAGTCACCTAGTGCAG” is 56400 fluorescence intensity (a.u.); for “CAAATGAGCTAATACTTAATTAATAATGCGCTAATGGATCCGGAGTCACCTAGTGCAG” it is 4340 fluorescence intensity (a.u.).
The figure for “TATGAGATATCATTTAATTATATAATAAATATAATGATGTCGGAGTCACCTAGTGCAG” is 4610 fluorescence intensity (a.u.); for “TGATGGATTAATATATGATTAATTAAGTATTAGCTTAAACCGGAGTCACCTAGTGCAG” it is 13200 fluorescence intensity (a.u.).
As to “TTTTATAATGATACTTAATTAATCATGTGCTAATAATCACCGGAGTCACCTAGTGCAG”, the binding signal is 9330 fluorescence intensity (a.u.).
Take “TTAAATTATATTTATATCAAATTATACTTTGATCAATACTCGGAGTCACCTAGTGCAG”: the binding signal is 39900 fluorescence intensity (a.u.).
The figure for “TAAATTGATCAAATTGCCATTTGGAGTGCAGTGACGGGCTCGGAGTCACCTAGTGCAG” is 54900 fluorescence intensity (a.u.); for “CAAGAACCAATAATTTGCAAACTGTAGGGCACAGTTCGATCGGAGTCACCTAGTGCAG” it is 6920 fluorescence intensity (a.u.); for “GTCTCTTTGAAATTGAAATTGGGCCTCATTTAGTCTGTTACGGAGTCACCTAGTGCAG” it is 3500 fluorescence intensity (a.u.).
As for “TTTTCCATCACATTAACCTGTCATACACACAAAACTTTTCCGGAGTCACCTAGTGCAG”, the binding signal is 4820 fluorescence intensity (a.u.).
The figure for “ACAATCAATCAATCTTGCTTTCCATTCAAAGTCTTCATTTCGGAGTCACCTAGTGCAG” is 35000 fluorescence intensity (a.u.); for “AATGTGAGCATGTGATTTAAATTTGAGAAAATTCAACTTGCGGAGTCACCTAGTGCAG” it is 3660 fluorescence intensity (a.u.).
The figure for “GTCCTATTTGACGCTTTGATTAGACAACGCTTTGTCAATTCGGAGTCACCTAGTGCAG” is 12900 fluorescence intensity (a.u.); for “CGCTTGATCTGGGGTGGGGTCGCGAGTGGTGGAGGAGGTGCGGAGTCACCTAGTGCAG” it is 3600 fluorescence intensity (a.u.).
With “TGTTGACAAAATTAGCTGTTGCAACGCATACAGACTTCAACGGAGTCACCTAGTGCAG” the figure was 7410 fluorescence intensity (a.u.); with “CCCTAATTATGGTACGTGTTGATCGTGCCACTTCTTCCTCCGGAGTCACCTAGTGCAG”, 39500 fluorescence intensity (a.u.).
“TTAGATAAAATTAATTTGTCTTGCTTTTGTAGGCTGCAGACGGAGTCACCTAGTGCAG”: the binding signal was 27700 fluorescence intensity (a.u.).
As for “AAACCTAATTAATCATGCGCAAATGGCTTTCTTGTTTTGCCGGAGTCACCTAGTGCAG”, the binding signal was 22900 fluorescence intensity (a.u.).
The figure for “AATTAATCATGCAATAAAACAAATTTCGTTTTGCGTGCTACGGAGTCACCTAGTGCAG” is 6310 fluorescence intensity (a.u.); for “TGATTTAATTAATTAATTAATGGCCTTGTTATTGGATGCTCGGAGTCACCTAGTGCAG” it is 47100 fluorescence intensity (a.u.); for “TGCTAATGATGGATTAATTAAGCTTAATAAATTCATCTCGCGGAGTCACCTAGTGCAG” it is 53700 fluorescence intensity (a.u.).
With “TTGCTAATGACGGATTAATTATGCTTAATAAATTCATCTCCGGAGTCACCTAGTGCAG” the figure was 20600 fluorescence intensity (a.u.); with “CTGGATGATTGGATTGATTATGGACAGATTTAAATTTGCTCGGAGTCACCTAGTGCAG”, 65500 fluorescence intensity (a.u.).
The figure for “ATAAAATGTAAATTATGCTTAAAATGCTTTTAGTGATAAACGGAGTCACCTAGTGCAG” is 4750 fluorescence intensity (a.u.); for “TACACTGATTAGTGGATGATGATATAGTATCTTTGTATGTCGGAGTCACCTAGTGCAG” it is 45600 fluorescence intensity (a.u.); for “ACTGATTAGTGGATATGCTTTATATATGTAATTAGGATGCCGGAGTCACCTAGTGCAG” it is 53000 fluorescence intensity (a.u.).
On to “ATGTATTTGCTATTAAATTAATTATAGATGATTTAGAGCTCGGAGTCACCTAGTGCAG”, for which the binding signal was 16300 fluorescence intensity (a.u.).
With “GTTTGATTGCTTAATTAATTTCCAAATGCGCAATCATGCACGGAGTCACCTAGTGCAG” the figure was 64800 fluorescence intensity (a.u.); with “ATGTGCTAATGATGGATTAATTACGCTTAATAAATTCGTCCGGAGTCACCTAGTGCAG”, 28000 fluorescence intensity (a.u.); with “TGAGTGATGACAGTAAGTAACTGAATCTGCTGAGTTCTGACGGAGTCACCTAGTGCAG”, 6590 fluorescence intensity (a.u.).
